Assay [1] in a line: NCI Yeast Anticancer Drug Screen. Data for the rad50 strain (AID 155).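 Note: 0% = growth of vehicle-only cultures of the same strain.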 As to conditions: S. cerevisiae rad50 strain growth inhibition, hits give high values. The method, boiled down:
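A DNA repair-deficient yeast mutant serves as the test organism; compound-induced growth inhibition is calculated against vehicle-treated cells.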

Assay [2] in a line: NCI Yeast Anticancer Drug Screen. Data for the mec2-1 strain (AID 157). Conditions: S. cerevisiae mec2-1 strain, hits give high values. The method, boiled down:
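Growth inhibition is read against vehicle-treated controls after compound exposure of the mec2-1 yeast strain, which is defective in DNA damage repair or cell cycle control.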

Assay [3] is described as follows: NCI Yeast Anticancer Drug Screen. Data for the sgs1 mgt1 strain (AID 161).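 Note: 0% = growth of cultures given vehicle only.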 As to conditions: S. cerevisiae sgs1 mgt1 strain, hits give high values. In outline: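 Yeast cells carrying a defined DNA-repair defect were exposed to test compounds. Growth inhibition was measured relative to vehicle-treated controls.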
The nature of assay [4]: NCI Yeast Anticancer Drug Screen. Data for the cln2 rad14 strain (AID 165).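 Note: 0% = growth equal to vehicle treated cultures.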 As to conditions: S. cerevisiae cln2 rad14 strain, hits give high values. In outline:
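Growth inhibition, relative to vehicle-treated controls, is the read-out. The test organism is a yeast strain with defined genetic alterations, cln2 rad14.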

Assay [5] can be described thus: NCI Yeast Anticancer Drug Screen. Data for the bub3 strain (AID 167). Conditions: S. cerevisiae bub3 mutant strain, hits give high values. In outline: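 Inhibition values come from growth of compound-treated mutant yeast normalised to vehicle-treated controls.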
The nature of assay [6]: NCI Yeast Anticancer Drug Screen. Data for the mlh1 rad18 strain (AID 175). Conditions: S. cerevisiae mlh1 rad18 strain growth inhibition, hits give high values. In outline:
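Cells of a genetically altered yeast strain, deficient in DNA damage repair, were treated with compound. Their growth was then compared with that of vehicle-treated cultures to give inhibition.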

The mark [7] stands for this setting: at 5.0 µM (retest, dose inferred, filed as 0.5).
[8] abbreviates: at 50.0 µM (retest, dose inferred, filed as 5.0).

Compounds without any hit were thinned out: in the full panel of roughly 79,000, 15% have a hit. A number with no mark means an inactive call. Activity calls are given as the source filed them. Cut-off read from the data, not from the text of the source: active = growth inhibition above about 70%; inactive = the rest.

Take `CCC1(C)OC(=O)C(c2ccccc2)O1` (stereo not given): the growth inhibition in assay [1] (setting [7]) was 1%; in assay [1] (setting [8]), -6%; in assay [1] (at 50.0 µM) it was 9.2%; in assay [2] (setting [7]) it was -2%; in assay [2] (setting [8]), 7%; in assay [2] (at 50.0 µM), -1.85%. Also, the growth inhibition in assay [3] (setting [7]) was 5%; in assay [3] (setting [8]) it was -5%; in assay [3] (at 50.0 µM), -19.5%; in assay [4] (setting [7]), 2%; in assay [4] (setting [8]) it was 1%; in assay [4] (at 50.0 µM) it was 9.7%. The growth inhibition in assay [5] (setting [7]) was 2%; in assay [5] (setting [8]) it was 3%; in assay [5] (at 50.0 µM), -6.45%; in assay [6] (setting [7]), -2%; in assay [6] (setting [8]), -5%; in assay [6] (at 50.0 µM) it was 17.1%.

As to `CCCCCCCCN(CCCCCCCC)CC(O)c1cc(OCC)nc2ccccc12` (stereo not given), the growth inhibition is 2% in assay [1] (setting [7]); 96% (active) in assay [1] (setting [8]); 97.8% (active) in assay [1] (at 50.0 µM); 4% in assay [2] (setting [7]); 97% (active) in assay [2] (setting [8]); 97.7% (active) in assay [2] (at 50.0 µM). Further, the growth inhibition in assay [3] (setting [7]) is 4%; in assay [3] (setting [8]) it was 96% (active); in assay [3] (at 50.0 µM), 97.4% (active); in assay [4] (setting [7]), 3%; in assay [4] (setting [8]), 96% (active); in assay [4] (at 50.0 µM), 93.5% (active). Also, the growth inhibition is 9% in assay [5] (setting [7]); 97% (active) in assay [5] (setting [8]); 97.8% (active) in assay [5] (at 50.0 µM); 9% in assay [6] (setting [7]); 95% (active) in assay [6] (setting [8]); 96.8% (active) in assay [6] (at 50.0 µM).

With `CCCCCCCCCCCCCC1OC(=O)C(C)=C1C(=O)O` (stereo not given), the growth inhibition in assay [1] (setting [7]) was -10%; in assay [1] (setting [8]) it was 50%; in assay [1] (at 50.0 µM), 72.6% (active); in assay [2] (setting [7]), -7%; in assay [2] (setting [8]) it was 73% (active); in assay [2] (at 50.0 µM), 26.9%. The growth inhibition in assay [3] (setting [7]) is -2%; in assay [3] (setting [8]) it was 60%; in assay [3] (at 50.0 µM), 47.5%; in assay [4] (setting [7]), -65%; in assay [4] (setting [8]) it was 59%; in assay [4] (at 50.0 µM), 10.6%. In addition, the growth inhibition in assay [5] (setting [7]) was -17%; in assay [5] (setting [8]) it was -25%; in assay [5] (at 50.0 µM), 27.4%; in assay [6] (setting [7]), -10%; in assay [6] (setting [8]), 74% (active); in assay [6] (at 50.0 µM) it was 61.9%.

As for `CN(C)CC(CN(C)C)C(=O)c1ccc2c(c1)OCO2`, the growth inhibition in assay [1] (setting [7]) is -8%; in assay [1] (setting [8]), -30%; in assay [1] (at 50.0 µM), 84.7% (active); in assay [2] (setting [7]), -15%; in assay [2] (setting [8]) it was -13%; in assay [2] (at 50.0 µM) it was 87% (active). The growth inhibition in assay [3] (setting [7]) was -10%; in assay [3] (setting [8]), -20%; in assay [3] (at 50.0 µM) it was 92.6% (active); in assay [4] (setting [7]) it was -6%; in assay [4] (setting [8]) it was -8%; in assay [4] (at 50.0 µM), 58.1%. For the same compound, the growth inhibition is -5% in assay [5] (setting [7]); 25% in assay [5] (setting [8]); 58.6% in assay [5] (at 50.0 µM); 0% in assay [6] (setting [7]); -20% in assay [6] (setting [8]); 93% (active) in assay [6] (at 50.0 µM).

`CCC(c1ccc(OC)cc1)C(CC)c1ccc(O)c(CN(C)C)c1` (stereo not given): the growth inhibition in assay [1] (setting [7]) is -2%; in assay [1] (setting [8]), 39%; in assay [1] (at 50.0 µM), 60.1%; in assay [2] (setting [7]) it was 0%; in assay [2] (setting [8]), 38%; in assay [2] (at 50.0 µM) it was 27.1%. For the same compound, the growth inhibition in assay [3] (setting [7]) was -4%; in assay [3] (setting [8]), 86% (active); in assay [3] (at 50.0 µM) it was 72.9% (active); in assay [4] (setting [7]) it was -1%; in assay [4] (setting [8]) it was 41%; in assay [4] (at 50.0 µM) it was 38.3%. In addition, the growth inhibition in assay [5] (setting [7]) is 4%; in assay [5] (setting [8]) it was 50%; in assay [5] (at 50.0 µM), 49%; in assay [6] (setting [7]), 3%; in assay [6] (setting [8]) it was 84% (active); in assay [6] (at 50.0 µM), 83.5% (active).

With `Cc1[nH]c(=O)[nH]c(=O)c1CN(C)Cc1cc(Cl)cc(Cl)c1O`, the growth inhibition in assay [1] (setting [7]) was -4%; in assay [1] (setting [8]) it was 70% (active); in assay [1] (at 50.0 µM), 53.1%; in assay [2] (setting [7]), -8%; in assay [2] (setting [8]), 55%; in assay [2] (at 50.0 µM), 26.9%. The growth inhibition in assay [3] (setting [7]) was 0%; in assay [3] (setting [8]), 95% (active); in assay [3] (at 50.0 µM), 77.4% (active); in assay [4] (setting [7]), -3%; in assay [4] (setting [8]), 43%; in assay [4] (at 50.0 µM) it was 22%. Also, the growth inhibition in assay [5] (setting [7]) was -8%; in assay [5] (setting [8]), 46%; in assay [5] (at 50.0 µM), 30.1%; in assay [6] (setting [7]), -3%; in assay [6] (setting [8]), 82% (active); in assay [6] (at 50.0 µM), 77.5% (active).

As for `C/C(=N\NC(=S)N1CCCCCC1)c1ccccn1`, the growth inhibition in assay [1] (setting [7]) was 88% (active); in assay [1] (setting [8]) it was 99% (active); in assay [1] (at 50.0 µM), 91.5% (active); in assay [2] (setting [7]), 86% (active); in assay [2] (setting [8]) it was 99% (active); in assay [2] (at 50.0 µM), 92.6% (active). Also, the growth inhibition in assay [3] (setting [7]) was 77% (active); in assay [3] (setting [8]), 99% (active); in assay [3] (at 50.0 µM), 92.3% (active); in assay [4] (setting [7]), 67%; in assay [4] (setting [8]), 98% (active); in assay [4] (at 50.0 µM), 89.7% (active). Besides, the growth inhibition was 87% (active) in assay [5] (setting [7]); 99% (active) in assay [5] (setting [8]); 92.1% (active) in assay [5] (at 50.0 µM); 90% (active) in assay [6] (setting [7]); 98% (active) in assay [6] (setting [8]); 92% (active) in assay [6] (at 50.0 µM).

On to `Cc1cccc(N2C(=O)c3ccccc3C2(c2ccccc2)N2CCCCC2)c1` (stereo not given), for which the growth inhibition in assay [1] (setting [7]) was -1%; in assay [1] (setting [8]) it was -5%; in assay [1] (at 50.0 µM) it was 65%; in assay [2] (setting [7]), 0%; in assay [2] (setting [8]), -1%; in assay [2] (at 50.0 µM) it was 28%. In addition, the growth inhibition in assay [3] (setting [7]) is 4%; in assay [3] (setting [8]), 2%; in assay [3] (at 50.0 µM), 73.7% (active); in assay [4] (setting [7]) it was 2%; in assay [4] (setting [8]) it was -2%; in assay [4] (at 50.0 µM), 75.3% (active). In addition, the growth inhibition is -2% in assay [5] (setting [7]); -6% in assay [5] (setting [8]); 50.3% in assay [5] (at 50.0 µM); -2% in assay [6] (setting [7]); -9% in assay [6] (setting [8]); 58.5% in assay [6] (at 50.0 µM).

Turning to `OCCN1CCN(CCCN2c3cc(Cl)ccc3Sc3ccsc32)CC1`, the growth inhibition in assay [1] (setting [7]) is -8%; in assay [1] (setting [8]), 98% (active); in assay [1] (at 50.0 µM), 98.5% (active); in assay [2] (setting [7]), 0%; in assay [2] (setting [8]) it was 98% (active); in assay [2] (at 50.0 µM), 98.4% (active). Besides, the growth inhibition in assay [3] (setting [7]) is -7%; in assay [3] (setting [8]), 95% (active); in assay [3] (at 50.0 µM), 98.7% (active); in assay [4] (setting [7]), -7%; in assay [4] (setting [8]) it was 97% (active); in assay [4] (at 50.0 µM) it was 94.4% (active). For the same compound, the growth inhibition is -2% in assay [5] (setting [7]); 97% (active) in assay [5] (setting [8]); 97.6% (active) in assay [5] (at 50.0 µM); -7% in assay [6] (setting [7]); 97% (active) in assay [6] (setting [8]); 98.1% (active) in assay [6] (at 50.0 µM).

On to `O=C1c2ccccc2-c2cc3ccccc3nc21`, for which the growth inhibition in assay [1] (setting [7]) is 28%; in assay [1] (setting [8]) it was 89% (active); in assay [1] (at 50.0 µM), 72.7% (active); in assay [2] (setting [7]) it was 21%; in assay [2] (setting [8]), 70% (active); in assay [2] (at 50.0 µM), 60.8%. The growth inhibition in assay [3] (setting [7]) was 15%; in assay [3] (setting [8]), 67%; in assay [3] (at 50.0 µM) it was 48.2%; in assay [4] (setting [7]), 23%; in assay [4] (setting [8]), 73% (active); in assay [4] (at 50.0 µM) it was 62.4%. The growth inhibition in assay [5] (setting [7]) was 15%; in assay [5] (setting [8]) it was 73% (active); in assay [5] (at 50.0 µM), 61.3%; in assay [6] (setting [7]), 16%; in assay [6] (setting [8]), 82% (active); in assay [6] (at 50.0 µM) it was 84.5% (active).

(Values after PubChem BioAssay (NCI).)
